In PubChem BioAssay (NCATS):
Results filed as inconclusive are left out. Where a call stands in place of a potency, no number is given. Calls of active or inactive are those of the source. Unless noted, calls follow the shape of the dose curve; as a rule, active = well fitted curve in the direction sought with a large enough effect; inconclusive = small, poorly fitted or top-dose-only effect, or another doubt; inactive = no such curve, though single readings can be large; an effect the other way counts as inactive or inconclusive.

How the values were obtained:
[1] = Validation screen for small molecules that induce DNA re-replication in MCF 10A normal breast cells (AID 463097); also: nearly all actives have a fitted effect of over 60% in size
Summary of the method: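 Read-out is Hoechst total nuclear intensity by fluorescence scanning imager, flagging increased high-DNA-content nuclei. Compounds were incubated with MCF 10A cells for 48 hr (37 C, 5% CO2) before 40 min staining.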

[2] = target: Ubiquitin carboxyl-terminal hydrolase 2 (Homo sapiens) (UniProt O75604); assay: qHTS Validation Assay for Inhibitors of Ubiquitin-specific Protease USP2a Using CHOP2 as the Reporter (AID 463106)
Summary of the method: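 Inhibition is expressed relative to NEM as the full-inhibition control, with concentration-response curves classed by fit quality, magnitude and activity. Enzyme (USP2 core, 10nM) meets 25nM Ub-CHOP2 after compound preincubation; readings are taken at 60min.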

[3] = target: DNA polymerase III PolC-type (Bacillus subtilis (strain 168)) (UniProt P13267); assay: qHTS Validation Assay for the Inhibitors of DNA Replication in Gram-Positive Bacteria (AID 485295);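 also: reconstituted holoenzyme with PolC plus beta clamp SSB and primase; PicoGreen fluorescence of double-stranded DNA made on primed circular M13 template; series mostly up to about 57 µM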
Summary of the method: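 Double-stranded DNA product detected by PicoGreen fluorescence after EDTA quench. Compound incubated with B. subtilis holoenzyme (PolC, beta subunit, SSB, primase) before substrate addition; primed replication of M13Gori with dNTPs and NTPs at room temperature; DMSO defines 0% inhibition.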

[4] = target: Tumor susceptibility gene 101 protein (Homo sapiens) (UniProt Q99816); assay: qHTS Validation Assay for Iinhibitors of HIV-1 Budding by Blocking the Interaction of PTAP/TSG101 (AID 485342; calls by dose curve)
Summary of the method: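 Fluorescence polarization of 50 nM FITC-PTAP peptide bound to 10 uM Tsg101 binding domain was read after 20 min room-temperature incubation with compounds, in 10 mM HEPES pH 7.5, 0.15 M NaCl, 0.01% Tween 20.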

[5] = target: Beta-2 adrenergic receptor (Homo sapiens) (UniProt P07550); assay: qHTS validation assay of beta-arrestin-biased ligands of beta2-adrenergic receptor (AID 485366)
Summary of the method: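 qHTS, Tango cells, 1500 cells/well, DMEM + 1% FBS. Cpd 18 hr at 37 degrees C. Luciferin/ATP/CoA detection mix, 15 min RT, luminescence read. %Activity from corrected signal; CRC fit, curve class.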

[6] = Quantitative high throughput screen for delayed death inhibitors of the malarial parasite plastid, 96 hour incubation (AID 488745); also: nearly all actives have a fitted effect of over 70% in size; also: potency is read from the fitted curve at half-maximal effect
Summary of the method: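 Decreased firefly luciferase luminescence indicates inhibited growth of reporter-integrated P. falciparum after two generations (96 h, 37 C, 5% CO2). Infected erythrocytes at 0.1% parasitemia, 2% hematocrit, in Albumax-supplemented RPMI 1640.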

[7] = Quantitative high throughput screen for delayed death inhibitors of the malarial parasite plastid, 48 hour incubation (AID 488752); also: nearly all actives have a fitted effect of over 65% in size; also: potency is read from the fitted curve at half-maximal effect
Summary of the method: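 One-generation (48 h) growth assay: a decrease in luciferase signal from an integrated reporter in P. falciparum-infected red cells (0.1% parasitemia, 2% hematocrit) after compound exposure at 37 C indicates parasite inhibition.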

[8] = target: Thioredoxin reductase 1, cytoplasmic (Rattus norvegicus) (UniProt O89049); assay: qHTS Assay for Substrates of Mammalian Selenoprotein Thioredoxin Reductase 1 (TrxR1) (AID 488772);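 also: series mostly up to about 57 µM; a drop in NADPH fluorescence below the no-compound background marks a TrxR1 substrate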
Summary of the method: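 In this dual-purpose format, potential substrates are identified from the first fluorescence read after selenite addition, not from the 8-minute delta. Rat enzyme is preincubated with NADPH and then with compound at ~22 deg C.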

[9] = target: Thioredoxin reductase 1, cytoplasmic (Rattus norvegicus) (UniProt O89049); assay: qHTS Assay for Inhibitors of Mammalian Selenoprotein Thioredoxin Reductase 1 (TrxR1) (AID 488773); details: Potency: inhibition;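 also: drop in NADPH fluorescence over an 8 min run after selenite addition; series mostly up to about 57 µM; nearly all actives have a fitted effect of over 40% in size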
Summary of the method: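 Inhibition is scored from the loss of NADPH fluorescence between first and last reads of an 8-min kinetic run. Selenite (400 uM) was the substrate, added after 15 min compound preincubation at room temperature.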

[10] = target: Flap endonuclease 1 (Homo sapiens) (UniProt P39748); assay: qHTS Validation Assay for the Inhibitors of Human Flap endonuclease 1 (FEN1) (AID 488816); also: potency is read from the fitted curve at half-maximal effect
Summary of the method: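 Steps: add FEN1 (10 nM reagent) or buffer only; pin compounds; hold 15 min at room temperature; start with substrate, 50 nM final; read at 0 and 15 min; correct, normalize and fit a four-parameter Hill curve.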

[11] = target: M-phase phosphoprotein 8 (Homo sapiens) (UniProt Q99549); assay: qHTS Validation Assay for Inhibitors for MPP8 Chromodomain Interactions with Methylated Histone Tails (AID 488949); also: nearly all actives have a fitted effect of over 55% in size; also: potency is read from the fitted curve at half-maximal effect
Summary of the method: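 AlphaScreen proximity signal from streptavidin donor and Ni-chelate acceptor beads (10 ug/mL each) reported binding of MPP8 to trimethyl-K9 H3(1-18) peptide, both at 50 nM. The complex formed 30 min before a 30 min compound exposure at room temperature, in PBS pH 7.4.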

[12] = target: Methanococcus maripaludis chaperonin (MmCpn) (UniProt Q6LX38); assay: High-Throughput Screening for Modulators of Cytosolic Chaperonin Activity: MmCpn Primary Screen (AID 488978);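 also: 50 nM MmCpn enzyme hydrolysing 30 µM ATP at 37 °C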
Summary of the method: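 ATPase activity of 50 nM MmCpn was assayed with 30 uM ATP, 10 minutes at 37C, after a 5 min compound preincubation at room temperature. ADP production was read as HTRF emission at 590 and 665 nm.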

[13] = High Content Imaging Cell-Based qHTS for Inhibitors of the mTORC1 Signaling Pathway in MEF Cells (AID 2667); also: potency is read from the fitted curve at half-maximal effect
Summary of the method: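 Fixed-cell imaging of phospho-S6 (Ser235/236, Alexa-488) after 24 hrs of compound treatment at 37 degree Celsius. Signal was normalized to Hoechst, and thresholds from the highest and lowest wells split cells into % active versus % non-active.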

[14] = Cytometry Cell-Based qHTS for Inhibitors of the mTORC1 Signaling Pathway in MEF cells (AID 2668);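 also: Tsc2-/- p53-/- mouse embryonic fibroblasts stably re-expressing wild-type Tsc2; percent cells positive for phospho-rpS6 Ser235/236 relative to propidium iodide stain; series mostly up to about 38 µM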
Summary of the method: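 Phospho-rpS6 (Ser235/236) immunofluorescence over PI signal, scored as % positive cells using thresholds from 7.5 nM rapamycin and DMSO wells, after 24 h compound exposure of WT-Tsc2-rescued Tsc2-/-, p53-/- MEFs. PI cell count recorded for viability.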

[15] = qHTS Validation Assay to Find Inhibitors of Chronic Active B-Cell Receptor Signaling (AID 485345; active = well fitted curve in the direction sought with a large enough effect in the main read-out, with a control signal flat, not every such curve was filed as active; also: potency is read from the fitted curve at half-maximal effect)
Summary of the method: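 TMD8 ABC-DLBCL cells with dox-inducible green luciferase–IκBα fusion and red native luciferase; compounds 46 uM–3 nM, 4 h at 37C with doxycycline in 0.5% FBS IMDM. Green/red ratio normalized to basal and 10 uM MG-132.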

[16] = target: Chromobox protein homolog 1 (Homo sapiens) (UniProt P83916); assay: qHTS Validation Assay for Inhibitors of HP1-beta Chromodomain Interactions with Methylated Histone Tails (AID 488953); also: nearly all actives have a fitted effect of over 50% in size; also: potency is read from the fitted curve at half-maximal effect
Summary of the method: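 AlphaScreen proximity signal from streptavidin donor and nickel chelate acceptor beads (final 10 ug/mL) after 30 min dark incubation. Compounds had 30 min at room temperature with preformed complex of 50 nM HP1-beta and 50 nM b-H3(1-18)K9me3 in PBS pH 7.4 with 0.01% Tween-20.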

[17] = target: D(1A) dopamine receptor (Homo sapiens) (UniProt P21728); assay: HTS Assay for Allosteric Agonists of the Human D1 Dopamine Receptor: Primary Screen for Agonists (AID 488981)
Summary of the method: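 Tetracycline-induced HEK293 T-REx cells force-coupled to calcium signalling were incubated overnight at 30 C and dye-loaded at room temperature. Calcium flux over 180 s after compound addition flagged agonists; a further 180 s read after EC20 dopamine flagged potentiators.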

[18] = target: ATP-dependent 6-phosphofructokinase (Trypanosoma brucei brucei) (UniProt O15648); assay: qHTS Validation Assay to Find Inhibitors of T. brucei phosphofructokinase (AID 485368); details: outcome: dose series up to 57.5 µM
Summary of the method: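 Luminescent ADP detection measures PFK turnover of fructose-6-phosphate (0.5 mM) with ATP (0.1 mM) at pH 8.0. Reaction runs 45 min at room temperature with 1.25 nM enzyme; inhibitors tested as titrations up to 57 uM.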

[19] = target: Transient receptor potential cation channel subfamily V member 1 (Homo sapiens) (UniProt Q8NER1); assay: HTS Assay for Compounds that Act as Enhancers of the Vanilloid Receptor 1 (AID 488979)
Summary of the method: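 TRPV1-expressing cells loaded with Fluo-8 calcium dye; compounds added and calcium influx read kinetically for 3 min (agonist phase), then capsaicin at EC20 added and read 2 min more for enhancement. Fluorescence ex 480/em 520 nm.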

[20] = target: Thyrotropin receptor (Homo sapiens) (UniProt P16473); assay: qHTS Assay for Antagonists of the Thyroid Stimulating Hormone Receptor (AID 488980); also: series mostly up to about 58 µM
Summary of the method: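 Inhibition of cAMP raised by EC80 TSH (4 nM final) was read by HTRF, with lysate cAMP competing against cAMP-d2 for cryptate antibody after 30 min at room temperature. The cells were transfected HEK293 held in phosphodiesterase inhibitor RO 20-1724 at 70 uM.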

Flap endonuclease 1 (Homo sapiens), sequence (P39748 whole entry, looked up): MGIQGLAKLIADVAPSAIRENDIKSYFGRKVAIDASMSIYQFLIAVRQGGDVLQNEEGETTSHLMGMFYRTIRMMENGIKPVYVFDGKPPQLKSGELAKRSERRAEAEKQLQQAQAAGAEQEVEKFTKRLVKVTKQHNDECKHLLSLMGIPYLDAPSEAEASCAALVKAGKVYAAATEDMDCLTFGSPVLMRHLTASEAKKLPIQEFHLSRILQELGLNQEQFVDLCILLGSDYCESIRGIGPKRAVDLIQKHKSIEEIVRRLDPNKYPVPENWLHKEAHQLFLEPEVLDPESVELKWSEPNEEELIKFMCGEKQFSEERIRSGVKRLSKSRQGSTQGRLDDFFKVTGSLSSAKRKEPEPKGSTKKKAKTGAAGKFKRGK
Tumor susceptibility gene 101 protein (Homo sapiens), sequence (Q99816 whole entry, looked up, the tested form may be a part): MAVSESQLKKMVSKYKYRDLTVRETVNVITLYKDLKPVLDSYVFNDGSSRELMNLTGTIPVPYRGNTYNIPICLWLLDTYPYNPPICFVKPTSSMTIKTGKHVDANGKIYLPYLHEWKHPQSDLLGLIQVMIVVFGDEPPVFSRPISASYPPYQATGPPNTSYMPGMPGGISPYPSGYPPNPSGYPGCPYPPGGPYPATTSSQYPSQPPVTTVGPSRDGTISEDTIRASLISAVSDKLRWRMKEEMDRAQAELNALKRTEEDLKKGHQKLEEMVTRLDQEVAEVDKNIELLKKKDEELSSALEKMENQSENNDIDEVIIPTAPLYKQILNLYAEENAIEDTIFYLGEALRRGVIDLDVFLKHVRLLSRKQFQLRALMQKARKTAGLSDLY
Transient receptor potential cation channel subfamily V member 1 (Homo sapiens), sequence (Q8NER1 whole entry, looked up): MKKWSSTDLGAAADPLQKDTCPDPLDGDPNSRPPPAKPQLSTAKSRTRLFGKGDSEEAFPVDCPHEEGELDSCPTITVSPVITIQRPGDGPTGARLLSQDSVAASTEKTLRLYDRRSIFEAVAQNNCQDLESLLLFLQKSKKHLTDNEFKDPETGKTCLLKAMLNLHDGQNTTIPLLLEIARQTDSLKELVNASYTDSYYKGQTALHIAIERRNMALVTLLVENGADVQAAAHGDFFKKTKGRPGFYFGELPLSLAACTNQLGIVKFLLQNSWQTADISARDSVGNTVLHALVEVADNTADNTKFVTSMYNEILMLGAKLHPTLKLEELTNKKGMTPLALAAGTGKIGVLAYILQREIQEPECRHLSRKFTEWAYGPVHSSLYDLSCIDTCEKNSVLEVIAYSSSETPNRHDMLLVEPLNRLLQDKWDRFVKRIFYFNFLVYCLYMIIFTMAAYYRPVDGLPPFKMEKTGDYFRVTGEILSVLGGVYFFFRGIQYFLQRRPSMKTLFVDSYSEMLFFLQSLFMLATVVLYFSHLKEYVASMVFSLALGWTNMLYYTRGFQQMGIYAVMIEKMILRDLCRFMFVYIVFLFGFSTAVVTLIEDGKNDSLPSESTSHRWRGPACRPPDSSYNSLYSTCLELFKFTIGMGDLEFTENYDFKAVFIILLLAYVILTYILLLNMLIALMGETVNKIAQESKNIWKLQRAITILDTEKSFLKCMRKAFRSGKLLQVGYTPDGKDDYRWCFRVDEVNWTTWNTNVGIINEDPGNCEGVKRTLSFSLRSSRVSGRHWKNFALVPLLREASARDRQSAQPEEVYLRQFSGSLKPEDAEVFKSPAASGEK
ATP-dependent 6-phosphofructokinase (Trypanosoma brucei brucei), sequence (O15648 whole entry, looked up): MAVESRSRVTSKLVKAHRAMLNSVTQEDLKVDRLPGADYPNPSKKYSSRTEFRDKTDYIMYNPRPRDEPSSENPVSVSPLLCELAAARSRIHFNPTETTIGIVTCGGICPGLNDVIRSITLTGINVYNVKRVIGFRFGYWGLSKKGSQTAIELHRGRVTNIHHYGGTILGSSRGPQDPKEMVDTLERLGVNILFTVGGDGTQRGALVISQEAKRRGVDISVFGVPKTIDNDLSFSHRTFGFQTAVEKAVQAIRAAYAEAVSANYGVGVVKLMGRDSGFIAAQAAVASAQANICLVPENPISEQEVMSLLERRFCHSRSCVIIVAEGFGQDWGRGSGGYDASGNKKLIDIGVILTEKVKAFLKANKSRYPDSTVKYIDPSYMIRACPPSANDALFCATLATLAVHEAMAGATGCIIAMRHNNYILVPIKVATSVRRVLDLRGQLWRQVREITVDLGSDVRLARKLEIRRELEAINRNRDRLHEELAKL
Thioredoxin reductase 1, cytoplasmic (Rattus norvegicus), sequence (O89049 whole entry, looked up): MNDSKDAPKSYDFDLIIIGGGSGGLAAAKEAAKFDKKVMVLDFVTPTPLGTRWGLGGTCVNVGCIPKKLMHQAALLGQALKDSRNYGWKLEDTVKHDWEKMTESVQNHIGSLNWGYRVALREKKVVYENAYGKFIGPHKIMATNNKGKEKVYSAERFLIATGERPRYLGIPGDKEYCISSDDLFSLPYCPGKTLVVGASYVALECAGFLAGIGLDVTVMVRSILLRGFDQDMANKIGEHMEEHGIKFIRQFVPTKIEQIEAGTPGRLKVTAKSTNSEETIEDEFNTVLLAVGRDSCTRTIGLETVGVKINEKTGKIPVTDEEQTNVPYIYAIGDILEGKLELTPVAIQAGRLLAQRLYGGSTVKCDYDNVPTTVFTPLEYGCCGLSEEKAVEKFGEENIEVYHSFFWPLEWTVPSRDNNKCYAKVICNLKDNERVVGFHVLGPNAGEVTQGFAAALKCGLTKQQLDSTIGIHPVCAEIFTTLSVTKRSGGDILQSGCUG
M-phase phosphoprotein 8 (Homo sapiens), sequence (Q99549 whole entry, looked up): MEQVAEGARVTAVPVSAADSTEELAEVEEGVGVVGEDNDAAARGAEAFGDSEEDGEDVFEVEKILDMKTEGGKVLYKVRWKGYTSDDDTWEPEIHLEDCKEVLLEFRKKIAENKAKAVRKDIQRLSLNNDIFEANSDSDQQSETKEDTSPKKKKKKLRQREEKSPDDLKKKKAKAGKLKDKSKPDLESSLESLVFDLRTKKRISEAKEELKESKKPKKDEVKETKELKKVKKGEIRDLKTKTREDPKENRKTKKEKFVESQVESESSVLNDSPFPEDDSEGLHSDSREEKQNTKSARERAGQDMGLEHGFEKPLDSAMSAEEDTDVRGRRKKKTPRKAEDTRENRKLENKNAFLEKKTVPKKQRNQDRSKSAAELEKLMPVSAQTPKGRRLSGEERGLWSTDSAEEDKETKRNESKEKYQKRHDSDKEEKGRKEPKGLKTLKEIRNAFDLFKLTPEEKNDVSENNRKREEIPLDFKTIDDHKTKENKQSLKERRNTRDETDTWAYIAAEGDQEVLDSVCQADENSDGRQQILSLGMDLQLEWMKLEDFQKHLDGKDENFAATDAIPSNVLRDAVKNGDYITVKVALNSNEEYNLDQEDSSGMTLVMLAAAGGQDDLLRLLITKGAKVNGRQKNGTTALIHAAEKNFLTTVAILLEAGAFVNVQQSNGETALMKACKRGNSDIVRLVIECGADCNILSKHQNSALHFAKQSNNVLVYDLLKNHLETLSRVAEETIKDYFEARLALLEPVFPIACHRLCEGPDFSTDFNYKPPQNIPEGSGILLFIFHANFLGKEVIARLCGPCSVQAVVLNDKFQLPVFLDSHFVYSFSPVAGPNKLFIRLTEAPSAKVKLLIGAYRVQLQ
Thyrotropin receptor (Homo sapiens), sequence (P16473 whole entry, looked up): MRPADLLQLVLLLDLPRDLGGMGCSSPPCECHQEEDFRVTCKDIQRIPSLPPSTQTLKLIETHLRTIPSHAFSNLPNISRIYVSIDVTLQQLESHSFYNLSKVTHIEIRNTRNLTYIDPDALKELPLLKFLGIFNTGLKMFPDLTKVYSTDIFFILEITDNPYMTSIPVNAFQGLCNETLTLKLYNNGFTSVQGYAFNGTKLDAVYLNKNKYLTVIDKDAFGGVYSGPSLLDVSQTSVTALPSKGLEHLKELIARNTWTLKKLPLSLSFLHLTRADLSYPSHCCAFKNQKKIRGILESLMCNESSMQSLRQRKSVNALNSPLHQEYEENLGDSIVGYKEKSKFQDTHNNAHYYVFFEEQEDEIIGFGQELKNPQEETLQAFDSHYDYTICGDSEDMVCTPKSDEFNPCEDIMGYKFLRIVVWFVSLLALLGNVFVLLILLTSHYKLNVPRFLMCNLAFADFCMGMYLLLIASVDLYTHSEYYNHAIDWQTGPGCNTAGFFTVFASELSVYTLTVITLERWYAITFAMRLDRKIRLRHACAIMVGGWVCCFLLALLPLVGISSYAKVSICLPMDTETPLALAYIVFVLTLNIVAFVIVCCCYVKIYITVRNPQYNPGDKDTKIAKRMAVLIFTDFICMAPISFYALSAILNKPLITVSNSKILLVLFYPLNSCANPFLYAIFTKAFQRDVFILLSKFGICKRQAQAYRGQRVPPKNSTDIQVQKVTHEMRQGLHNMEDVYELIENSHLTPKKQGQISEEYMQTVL
Methanococcus maripaludis chaperonin (MmCpn), sequence (Q6LX38 1-543): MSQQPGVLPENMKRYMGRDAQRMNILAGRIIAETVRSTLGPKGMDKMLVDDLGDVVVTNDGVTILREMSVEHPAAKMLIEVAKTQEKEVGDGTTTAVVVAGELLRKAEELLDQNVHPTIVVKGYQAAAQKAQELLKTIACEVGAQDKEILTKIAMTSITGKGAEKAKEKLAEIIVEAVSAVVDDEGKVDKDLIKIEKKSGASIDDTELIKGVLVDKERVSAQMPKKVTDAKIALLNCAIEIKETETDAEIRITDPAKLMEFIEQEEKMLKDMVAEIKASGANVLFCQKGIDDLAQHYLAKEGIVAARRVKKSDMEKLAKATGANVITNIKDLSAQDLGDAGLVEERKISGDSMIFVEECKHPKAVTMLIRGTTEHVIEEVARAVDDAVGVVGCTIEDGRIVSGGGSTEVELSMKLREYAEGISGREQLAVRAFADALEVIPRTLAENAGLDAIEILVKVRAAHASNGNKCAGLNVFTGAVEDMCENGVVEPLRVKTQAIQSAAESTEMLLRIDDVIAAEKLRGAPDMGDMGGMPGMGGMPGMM
Chromobox protein homolog 1 (Homo sapiens), sequence (P83916 whole entry, looked up): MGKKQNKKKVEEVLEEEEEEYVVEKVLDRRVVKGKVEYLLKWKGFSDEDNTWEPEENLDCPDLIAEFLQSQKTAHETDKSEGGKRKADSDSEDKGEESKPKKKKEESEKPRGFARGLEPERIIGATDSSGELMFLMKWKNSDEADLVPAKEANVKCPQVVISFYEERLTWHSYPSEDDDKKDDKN

Row | Structure (SMILES) | Potency [1] | outcome [2] | Potency [3] | outcome [4] | outcome [5] | Potency [6] | Potency [7] | outcome [8] | Potency [9] | Potency [10] | Potency [11] | outcome [12] | Potency [13] | Potency [14] | Potency [15] | Potency [16] | Potency [17] | outcome [18] | outcome [19] | outcome [20]
1 | CN(C)CCCN1c2ccccc2Sc2ccccc21 | inactive | inactive | inactive | inactive | inactive | inactive | inactive | inactive | inactive | inactive | inactive | inactive |  |  |  |  |  |  |  | 
2 | C[C@@H](O)[C@H]1C(=O)N2C(C(=O)O)=C(SCCN=CN)C[C@H]12 |  | inactive | inactive | inactive | inactive |  |  | inactive | inactive | inactive |  | inactive | inactive | inactive | inactive | inactive | inactive |  |  | 
3 | C[C@]12CC[C@@H]3c4ccc(O)cc4C[C@@H](CCCCCCCCCS(=O)CCCC(F)(F)C(F)(F)F)[C@H]3[C@@H]1CC[C@@H]2O (stereo partly drawn) |  | inactive | inactive | inactive | inactive |  |  |  | inactive | inactive | inactive | inactive | inactive | inactive |  | inactive | inactive | inactive |  | 
4 | NC(N)=N/N=C/c1c(Cl)cccc1Cl | inactive | inactive | inactive | inactive | inactive |  | inactive | inactive | inactive |  | inactive | inactive | inactive |  | inactive | inactive | inactive |  | inactive | inactive
5 | COC(=O)C1=C(C)NC(C)=C(C(=O)OC(C)(C)CN(C)CCC(c2ccccc2)c2ccccc2)C1c1cccc([N+](=O)[O-])c1 (stereo not drawn) |  | inactive | inactive | inactive | inactive |  |  | inactive | inactive | inactive |  | inactive |  |  | inactive | 25.1 µM (active) | inactive | inactive |  | 
6 | CN(C)[C@@H]1C(=O)C(C(N)=O)=C(O)[C@@]2(O)C(=O)C3=C(O)c4c(O)ccc(Cl)c4[C@@H](O)[C@H]3C[C@@H]12 |  | inactive | inactive | inactive | inactive |  |  | inactive |  | 29.9 µM (active) |  |  | inactive | inactive | inactive |  | inactive |  |  | 
7 | CCCCNc1c(C(=O)OCC)c(C)nc2c1cnn2CC |  | inactive | inactive | inactive | inactive |  |  |  | inactive | inactive |  | inactive | inactive | inactive |  | inactive | inactive |  | inactive | inactive
8 | CC(C)(C)c1ccc(C(=O)CCCN2CCC(OC(c3ccccc3)c3ccccc3)CC2)cc1 |  | inactive | inactive | inactive | inactive |  |  | inactive | inactive | inactive |  |  | 4.65 µM (active) |  | inactive |  | inactive | inactive |  | 
9 | CC1=C(C)C(=O)C(CCCCC#CCCCC#CCO)=C(C)C1=O |  | inactive | inactive | inactive | inactive | 10.4 µM (active) | 8.28 µM (active) | inactive |  | inactive | 31.6 µM (active) | inactive |  |  | 16.4 µM (active) | 31.6 µM (active) | inactive |  | inactive | inactive
10 | Nc1nc(N)c2nc(-c3ccccc3)c(N)nc2n1 |  | inactive | inactive | inactive | inactive | 8.28 µM (active) |  | inactive | inactive | inactive |  | inactive | inactive |  |  |  | inactive |  | inactive | inactive
